Consider 29 molecules from PubChem BioAssay AID624125 (The Scripps Research Institute Molecular Screening Center, 2012).

Structures are written as SMILES. Out of some 360,000 compounds screened, about 2,600 (0.72%) were called active. This excerpt belongs to a sample that is enriched for actives. Values without a mark were called inactive.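 How the source made its calls: active means inhibition above its plate's cutoff, the mean inhibition of sample wells plus 3 SD (cut at about 27% in these data); inactive means the rest.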

Chain of Muscarinic acetylcholine receptor M4 (Homo sapiens) (P08173 whole entry, looked up): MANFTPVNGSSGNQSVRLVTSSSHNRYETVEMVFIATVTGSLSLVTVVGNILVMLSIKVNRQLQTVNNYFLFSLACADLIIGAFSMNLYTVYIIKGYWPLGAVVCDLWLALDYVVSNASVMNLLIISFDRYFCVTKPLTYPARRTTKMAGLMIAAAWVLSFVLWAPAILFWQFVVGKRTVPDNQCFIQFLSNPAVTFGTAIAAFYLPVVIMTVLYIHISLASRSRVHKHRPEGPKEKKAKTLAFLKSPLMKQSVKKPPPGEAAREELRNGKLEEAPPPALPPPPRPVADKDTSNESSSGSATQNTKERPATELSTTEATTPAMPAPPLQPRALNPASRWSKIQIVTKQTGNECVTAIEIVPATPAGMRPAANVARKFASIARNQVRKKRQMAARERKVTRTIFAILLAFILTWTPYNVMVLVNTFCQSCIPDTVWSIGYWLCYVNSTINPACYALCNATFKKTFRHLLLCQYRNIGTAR

This test concerns the target Muscarinic acetylcholine receptor M4 (Homo sapiens) (UniProt P08173). Put plainly: human M4 muscarinic receptor antagonists, primary screen, CHO cells, Fluo-8 calcium fluorescence (AID 624125).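 Further: 0% = acetylcholine EC80 with DMSO and 100% = DMSO without agonist.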 The note with it: CHO-hM4 cells, ACh EC80, Fluo-8 calcium fluorescence; at 3 µM; hits give high values.
A word on the inhibition: it is the change of the read-out against control, counted positive when it falls. Take `CCOc1ccc(NC(=O)C2CC(=O)N=C(N)S2)cc1` (centres undefined): the inhibition is -0.59%.
With `Cc1ccc(NC(=O)C(C)OC(=O)Cc2c[nH]c3ccccc23)cc1S(=O)(=O)N1CCOCC1` (centres undefined) the figure was -17.2%; with `COc1ccccc1OCc1nnc(SCC(N)=O)n1-c1ccccc1`, -4.24%; with `CCN(CCCCOC(=O)c1ccc(OC)c(OC)c1)C(C)Cc1ccc(OC)cc1` (centres undefined), 61.6% (active).
For `Cc1ccc(N(Cc2ccc(C(=O)Nc3ccccc3C(=O)NCc3ccco3)cc2)S(C)(=O)=O)cc1C`, the inhibition was 39.7% (active).
With `COc1ccc(C(=O)O)cc1S(=O)(=O)NCc1cccnc1` the figure was -5.56%.
Then `Cc1nn(Cc2ccccc2)c(C)c1CNC(=O)c1ccc(F)c(S(=O)(=O)N2CCOCC2)c1`, with -8.04%; and `CCC(=O)Nc1ccc2nc(C)n(Cc3ccccc3Cl)c(=O)c2c1`, with 6.19%; and `Cc1cc(=O)[nH]c(Nc2cccc(Br)c2)n1`, with 4.17%.
Take `CCS(=O)(=O)N1CCCC(C(=O)NCCCN(C)Cc2ccccc2)C1` (centres undefined): the inhibition was 6.16%.
Then `CCc1nc2c(OCc3ccc(Cl)cc3Cl)cccn2c1N(C)C(=O)C(C)C`, with -17.6%.
With `COC(=O)C1=C(N)Oc2cc(C)[nH]c(=O)c2C1c1ccc(Cl)cc1` (centres undefined) the figure was 0.29%; with `COc1ccc(NC(=O)CCn2ccnc2)c(OC)c1`, 4.14%.
With `COc1cccc(CNC(=O)CCC2CCCN(Cc3ccc(OC(F)F)cc3)C2)c1` (centres undefined) the figure was 8.05%; with `O=C(c1cccs1)C1C(c2ccc(Br)cc2)NC(=S)NC1(O)C(F)(F)F` (centres undefined), 77.3% (active).
On to `Cc1ccc(S(=O)(=O)N2CCCC2C(=O)OCc2nc3sc(C)c(C)c3c(=O)[nH]2)cc1` (centres undefined), for which the inhibition was -8.5%.
In the case of `O=C(NCCc1ccccc1)c1ccc2c(c1)N(Cc1ccccc1)CCS2`, the inhibition is 35% (active).
With `Cc1ccc(CN2CCN(Cc3ccc4ncccc4c3)CC2CCO)cc1` (centres undefined) the figure was -9.31%.
Then `Nc1nnc(SCC(=O)Nc2ccc3nc(SCC(=O)Nc4ccccc4)sc3c2)s1`, with 40.5% (active); and `NS(=O)(=O)c1ccc(CCNC(=O)c2ccc([N+](=O)[O-])cc2[N+](=O)[O-])cc1`, with 5.77%.
Then `N/C(=N\OC(=O)CCCC(=O)O)c1ncc(C(F)(F)F)cc1Cl`, with 3.64%.
As for `CCCn1nc(C(=O)N2CCCc3ccccc32)c2ccccc2c1=O`, the inhibition is 3.11%.
With `O=C(CSCc1ccc([N+](=O)[O-])cc1)Nc1cccc(C(=O)Nc2ccccc2C(=O)O)c1` the figure was 7.83%; with `Cc1cccc(CSc2ccc(-c3cccs3)nn2)c1`, -4.51%; with `CN(CCO)C(=O)c1nc[nH]c1C(=O)N(C)Cc1ccccc1`, -23.3%.
Regarding `Cn1cccc1C(=O)N1CCc2ccccc2C1`, the inhibition was 10.4%.
Then `O=C(CN1CCCCC1)N1c2ccccc2Sc2ccc(C(F)(F)F)cc21`, with 97.5% (active); and `O=C(CSc1nc2ccccc2o1)N1c2ccccc2Sc2ccc(Cl)cc21`, with -3.42%.
Then `CN(C)C1=NC[C@H](Cc2ccccc2)N1CCc1ccc(F)cc1`, with -0.99%.
